ALOX15 inhib: inhibitors of human 15-lipoxygenase (ALOX15) | P16050 | purified 15hLO-1, xylenol orange hydroperoxide absorbance | Potency, µM (doses to about 57.1 µM), without a hit: top-dose activity change, negative = inhibition, usual class: inhibitors | 74,000 tested, 1.4% active; also: nearly all actives have a fitted effect of over 55% in size
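Quantitative HTS in 25 mM Hepes pH 7.5 containing 0.01% Triton X-100: human 15hLO-1 at 40 nM, arachidonic acid at 50 uM, 6 min turnover. Product quantified via ferrous oxidation/xylenol orange, 573:405 nm absorbance ratio.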
Luciferase inh: firefly luciferase inhibition; P08659; purified firefly luciferase, luminescence, 8 min; Potency, µM (titrated, usually from 57.1 µM), without a hit: at the top dose activity change, negative = inhibition, usual class: inhibitors; 72,000 tested, 2.2% active; AID 411; also: nearly all actives have a fitted effect of over 40% in size
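Here, luciferase activity is measured as luminescence following an 8 min room-temperature reaction at 10 uM ATP, pH 7.2. Every library sample is titrated.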
HADH2 inhib: blocks human hydroxyacyl-CoA dehydrogenase type II | Q99714 | recombinant HADH2, NADH fluorescence, beta-hydroxybutyryl-CoA | Potency, µM (titrated, usually from 57.1 µM), inactives show top-dose activity change, negative = inhibition, hits mostly inhibitors | 73,000 tested, 3.4% active | AID 886; also: nearly all actives have a fitted effect of over 60% in size
Target sequence (Q99714 whole entry, looked up, one chain of several): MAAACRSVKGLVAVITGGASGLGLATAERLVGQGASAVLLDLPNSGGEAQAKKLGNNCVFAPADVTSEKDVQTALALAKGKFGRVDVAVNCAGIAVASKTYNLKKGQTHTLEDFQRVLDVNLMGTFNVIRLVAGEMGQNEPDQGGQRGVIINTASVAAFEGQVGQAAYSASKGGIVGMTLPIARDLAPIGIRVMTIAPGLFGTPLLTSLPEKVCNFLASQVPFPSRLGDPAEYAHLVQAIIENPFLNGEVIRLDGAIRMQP
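Activity measured as NADH fluorescence gain (360/450 nm), taken as the change between first and last reads of a 4-min kinetic run. Conditions: pH 9.0 Tris buffer, 20 nM E. coli-expressed His-tagged enzyme, 1 mM NAD+, 90 uM beta-hydroxybutyryl-CoA; 15-min compound preincubation.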
HSD17B inhib: blocks hydroxysteroid 17-beta dehydrogenase activity; Q99714; 75,000 tested, 7.6% active; recombinant HSD17B10, NADH fluorescence kinetic; Potency, µM (top dose mostly 57.1 µM), inactives show at the top dose activity change, negative = inhibition, usual class: inhibitors; AID 893;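 also: the protocol describes HADH2 (HSD17B10) and not the HSD17B4 of the title; nearly all actives have a fitted effect of over 70% in size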
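20 nM HADH2, pH 9.0 Tris/Tween; cpd preinc 15 min RT; start w/ 1 mM NAD+ + 90 uM b-hydroxybutyryl-CoA; kinetic fluor ex360/em450 q30s x 4 min; delta last-first.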
PK Bst: pyruvate kinase (B. stearothermophilus) modulation | purified pyruvate kinase, luminescence ATP production; ribose 5-phosphate activator present at AC10 | Potency, µM | 51,000 tested, 1.2% active | AID 361; in the data active = potency below about 11 µM; inconclusive = mostly about 12 µM to 25 µM;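 the screen sought inhibitors and activators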;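 also: scaled between full activation by ribose 5 phosphate and full inhibition by luteolin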
ERK AVP block: inhibitors of vasopressin-stimulated ERK signaling pathway | HEK293-V1b, vasopressin-stimulated pERK AlphaScreen | Potency, µM (top dose mostly 57.5 µM), for inactives: top-dose activity, negative = inhibition, hits mostly inhibitors | 72,000 tested, 0.99% active | AID 995; also: nearly all actives have a fitted effect of over 55% in size
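V1b-HEK293 cells; cpd 30 min 37C; 25 nM vasopressin 5 min; lyse 10 min; AlphaScreen beads 5 hr RT. Normalized to DMSO basal and 25 nM vasopressin; AC50 by Hill fit.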
* hit, by the source's call; ? = inconclusive; nt = no result given; ! = not confirmed by another sample; [ ] = another dose, or the depositor's remark. Rows were chosen to be rich in hits. Some 11% of all compounds tested hit in one or more screens of this group. Unless noted, calls follow the shape of the dose curve; as a rule, active = well fitted curve in the direction sought with a large enough effect; inconclusive = small, poorly fitted or top-dose-only effect, or another doubt; inactive = no such curve, though single readings can be large; an effect the other way counts as inactive or inconclusive. Unless noted, % is scaled to controls: 0 for no effect and ±100 for the full control effect; potency is read from the fitted curve at half-maximal effect.

SMILES	ALOX15 inhib	Luciferase inh	HADH2 inhib	HSD17B inhib	PK Bst	ERK AVP block
Cc1c(C(=O)O)c(O)cc2c1C(=O)c1c(O)c([C@@H]3O[C@H](CO)[C@@H](O)[C@H](O)[C@@H]3O)c(O)c(O)c1C2=O	nt	-5%[11.4 µM]	5%	nt	nt	nt
COc1ccc(COC(=O)N/N=C2/C[C@@H](O)[C@@H](O)[C@@H]3[C@@H]4C(=O)N(C[C@@H]5CCCO5)C(=O)[C@H]4CC[C@@H]23)cc1	3%[11.4 µM]	2%[11.4 µM]	1%[11.4 µM]	-1%[11.4 µM]	nt	6%[11.5 µM]
O=c1oc2c(CN3CCOCC3)c(O)c(Cl)cc2c2c1CCC2	0%	-1%	296%	16µM*	>57	-5%
COc1ccc(-c2cc(C(F)(F)F)n3nc(C(=O)N4CCCCC4)cc3n2)cc1	-8%	-4%	?	25µM*	nt	-5%
O=C(CN1CCN(c2ccccn2)CC1)Nc1ccc(Cl)c(C(F)(F)F)c1	9%	4%	4%	0%	>57	-3%
O=C(O)c1ccc(SSc2ccc(C(=O)O)cn2)nc1	-21%[11.4 µM]	-7%[11.4 µM]	0.05µM*	?	nt	1%[11.5 µM]
COc1ccc2c(c1)CN([C@H](C)[C@@H]1CC[C@@H]3[C@H]4CC[C@H]5C[C@@H](O)CC[C@@]5(C)[C@H]4CC[C@]31C)CO2	8%[11.4 µM]	4%[11.4 µM]	?	13%[11.4 µM]	nt	-2%[11.5 µM]
Clc1ccc([C@@H](c2ccccc2Cl)C(Cl)Cl)cc1	nt	-5%	5%	nt	nt	nt
CC(=O)NCCNc1cc(-c2ccccc2C)ncn1	7%	0%[2.29 µM]	-2%	0%	nt	2%
COc1ccc(-c2nn(-c3ccccc3)cc2CO)cc1OC	3%[11.4 µM]	-23%	20%[11.4 µM]	25µM*	nt	-28%
CC(=O)c1c(C)[nH]c(C(=O)OCCCCN2C(=O)c3ccccc3C2=O)c1C	-1%	7%	13%	-5%	>57	13µM*
COc1ncc2nc(-c3cccc(C#N)c3)c(=O)n(CCC#N)c2n1	5%	0%[11.4 µM]	34%	32µM*	nt	?
Cc1cc(NC(=O)c2cc3ccccc3o2)cc(C)c1OCC(=O)N1CCOCC1	0%	16µM*	9%	6%	nt	-3%
OC[C@@H]1O[C@@H](n2cnc3c(NCCc4ccccc4)ncnc32)[C@@H](O)[C@H]1O	nt	-4%	0%	nt	nt	nt
CC1CN(C(=O)c2cc3c(=O)n4ccccc4nc3s2)CC(C)O1 (configuration not stated)	-4%	3%	32µM*	32µM*	>57	-14%
COc1ccc(-c2nc3cnc(N(C)C)nc3n(C3CC3)c2=O)cc1	-18%	-13%[11.4 µM]	0%	25µM*	nt	38%
COc1ccc2cc(CN(Cc3cccnc3)S(=O)(=O)c3ccccc3)c(=O)[nH]c2c1	6%	1%	23%	25µM*	>57	-11%
CC(=O)Oc1cc(OC(C)=O)c2c(c1)OC(c1ccc(OC(C)=O)c(OC(C)=O)c1)C(OC(C)=O)C2 (configuration not stated)	-2%	nt	nt	-9%	nt	?
CCOc1nc(C)ccc1-c1noc(-c2ccccn2)n1	-1%	-1%	25µM*	25µM*	>57	-9%
C=C(C)C(O)/C=C/c1ccc(C)cc1 (configuration not stated)	3%[11.4 µM]	nt	11%[11.4 µM]	8%[11.4 µM]	nt	1%[11.5 µM]
Clc1ccc(-n2ncc3c(NCc4ccccn4)ncnc32)cc1	nt	-4%[25.5 µM]	nt	nt	?	nt
CNc1cc(-c2ccccc2CN(C)C)ncn1	15%	0%[2.29 µM]	16%	25µM*	nt	0%
CN1CCN(CCCN)CC1	8%[11.4 µM]	2%[11.4 µM]	11%[11.4 µM]	0%[11.4 µM]	nt	-3%[11.5 µM]
CC(C)(C)C(=O)[C@H]([C@@H](c1ccccc1)N1CCOCC1)N1CCOCC1	10%[11.4 µM]	2%[11.4 µM]	6%[11.4 µM]	0%[11.4 µM]	nt	-19%[11.5 µM]
O=C(Nc1ccc(C(=O)Nc2ccc(C(=O)Nc3ccc(S(=O)(=O)O)c4cc(S(=O)(=O)O)cc(S(=O)(=O)O)c34)cc2)cc1)Nc1ccc(C(=O)Nc2ccc(C(=O)Nc3ccc(S(=O)(=O)O)c4cc(S(=O)(=O)O)cc(S(=O)(=O)O)c34)cc2)cc1	?	2%	?	1.3µM*	nt	-21%
COc1ccc(CNC(=O)[C@H](C)[C@H]2C[C@]2(C)[C@H](NC(=O)OCc2ccccc2)c2ccccc2)cc1OC	nt	nt	7%	11%	nt	4%
COc1ccc(-c2nc(C#N)c(N3CCOCC3)o2)cc1OC	-12%	-1%	32µM*	32µM*	nt	-28%
CCOC(=O)C1CCN(S(=O)(=O)c2cnc[nH]2)CC1	1%	-1%	2%	9%	>57	-3%
